This is a sample that favours compounds with a hit; in the whole collection about 19% have one here.
HT1080NT lethal: kills 2HG-producing HT-1080-NT fibrosarcoma cells. HT-1080-NT fibrosarcoma viability, CellTiter-Glo ATP luminescence, 48 h. Potency, µM (highest dose often 46.1 µM), inactives show top-dose activity, negative = less viability, hits mostly cytotoxic. hit rate 1.6% among 360,000;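 note: NT is the 2HG producing partner of a matched IDH1 knockdown line; potency is the fitted concentration of half-maximal effect; 0% = DMSO-treated cells and -100% = media-only wells without cells; nearly all actives have a fitted effect of over 55% in size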
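Viability by CellTiter-Glo luminescence after 48 h compound exposure at 37C of HT-1080-NT cells (750/well, RPMI, 5% FBS). % activity scaled between DMSO wells and medium-only wells, then curve-fitted and categorized by curve class.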
TDP1 cell noCPT: qHTS for Inhibitors of human tyrosyl-DNA phosphodiesterase 1 (TDP1): qHTS in cells in absence of CPT; Potency, µM (titrated, usually from 46.2 µM), inactives show top-dose activity change, negative = growth inhibition, most hits filed as inhibitors; DT40 Tdp1-/- hTDP1 cells, no CPT, ATP luminescence, 48 h; hit rate 15% among 420,000; AID 686978, 2013; note: potency is the fitted concentration of half-maximal effect; nearly all actives have a fitted effect of over 55% in size
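Stably hTDP1-transfected Tdp1-null chicken DT40 cells were treated with library compounds minus camptothecin and grown for at least 48 hr at 37 °C, after which cellular ATP was quantified by luminescence.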
TDP1 cell CPT: growth inhibition of DT40 Tdp1-/-;hTDP1 cells with camptothecin (screen for TDP1 inhibitors) | chicken DT40 Tdp1-/-;hTDP1 cells + 20 nM CPT, ATP luminescence, 48 h | Potency, µM (series often up to 46.2 µM), inactives show top-dose activity change, negative = growth inhibition, actives largely listed as inhibitors | hit rate 12% among 420,000 | AID 686979; note: potency is the fitted concentration of half-maximal effect; nearly all actives have a fitted effect of over 55% in size
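Chicken DT40 Tdp1-/- cells complemented with human TDP1, 400 cells/well, exposed to compounds plus 20 nM camptothecin for at least 48 h at 37 C; viability read as ATP content by CellTiter-Glo luminescence.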
HT1080 IDH1KD tx: HT-1080 IDH1 knockdown cell toxicity (counter line). HT-1080 IDH1 knockdown viability, ATP luminescence, 48 h. Potency, µM (titrated, usually from 46.1 µM), without a hit: top-dose activity, negative = toxicity, most hits filed as cytotoxic. hit rate 2% among 360,000. AID 686971;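 note: potency is the fitted concentration of half-maximal effect; 0% = DMSO wells and -100% = cell-free medium wells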
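CellTiter-Glo luminescence after 48 h compound exposure at 37 degrees C of IDH1-knockdown HT-1080 cells in 5% FBS RPMI. %Activity scaled between DMSO wells and cell-free media wells, with curves fitted and assigned curve classes.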
IL1B secr inh: inflammasome signaling inhibition, IL-1 beta readout; hit rate 4.7% among 360,000; THP-1 LPS/ATP IL-1B secretion, AlphaLISA, 16 h; hits give low values; activity change, % at 57.5 µM; AID 743279; in the data active = activity change below about -50%; inconclusive = mostly about -30% to -49%
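Secreted IL-1B measured by AlphaLISA bead assay after 16 h compound exposure of THP-1 cells; compounds (final up to 57.5 uM) added 1 h before LPS (250 ng/mL) and ATP (1.25 mM) stimulation; lower signal means less secretion.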
An asterisk follows results filed as active; ? = inconclusive; . = not tested or not shown; ! = a repeat was not active; [ ] = another dose, or the depositor's remark. Unless noted, calls come from the whole dose curve; as a rule, active = well fitted curve in the direction sought with a large enough effect; inconclusive = small, poorly fitted or top-dose-only effect, or another doubt; inactive = no such curve, though single readings can be large; an effect the other way counts as inactive or inconclusive. Unless noted, % is set by controls: 0 for no effect and ±100 for the full control effect.

SMILES	HT1080NT lethal	TDP1 cell noCPT	TDP1 cell CPT	HT1080 IDH1KD tx	IL1B secr inh
Cc1ccc(NC(=O)c2ccc(Cl)c(NC(=O)c3cccs3)c2)cc1	?	?	?	?	-14
CCCCc1ccc(-n2nnnc2SCC(=O)Nc2cc(OC)c([N+](=O)[O-])cc2C)cc1	1%	18µM*	?	2%	-8
NCCC(=O)O	.	-24%	1%	.	.
Cc1cccc(N2CCN(C(=O)c3cc4c(=O)oc5ccccc5c4s3)CC2)c1C	.	1%	-17%	.	.
COc1ccc(CNC(=O)Cn2nc(C(F)(F)F)c(Br)c2C)cc1	-1%	?	-19%	-3%	10
NS(=O)(=O)c1ccc(NC(=O)COc2ccc(C(=O)c3ccc(F)cc3)cc2)cc1	-12%	12µM*	?	-19%	?
CC(C)C(=O)Nc1c(C(=O)N2CCN(c3ncccn3)CC2)oc2ccccc12	29%	-11%	-23%	1%	-11
Cc1ccc(-c2nnc3ccc(SCC(=O)OCc4ccccc4)nn23)cc1	.	?	-1%	.	.
CCN(Cc1ccccc1)Cc1ccc(OCc2ccccc2)cc1	-1%	?	-17%	0%	15
COC(=O)c1c(-c2cccs2)csc1NC(=O)COc1ccc(C(C)(C)C)cc1	.	21µM*	15µM*	.	.
Cc1nn(CCC(=O)NNC(=S)NCC(C)C)c(C)c1Br	1.1µM*	6.5µM*	7.3µM*	1.3µM*	12
COc1cc(NC(=O)NCCN2CCN(c3ccc(Cl)cc3)CC2)ccc1C	?	?	?	-2%[9.24 µM]	-60*
CC1=C(C(=O)OCCCCCl)C(c2cc3c(cc2Br)OCO3)NC(=O)N1 (centres undefined)	-16%	?	-27%	-9%	-18
C#CCn1c(S(=O)(=O)Cc2ccc(F)cc2)nc(-c2ccccc2)c1-c1ccccc1	?	10µM*	15µM*	1.4µM*	?
CCOc1ccc(Nc2ncnc3c2cnn3-c2ccccc2)cc1	12%	2%	-2%	5%	-15
O=C1Nc2ccccc2-c2nnnn2C1N1CCC(Cc2ccccc2)CC1 (centres undefined)	-22%	18µM*	?	?	12
CC(=O)N(Cc1cccnc1)c1nc2c(C)cccc2s1	.	-9%	?	.	.
N/C(=N\O)c1ccc(N2CCN(c3ncccc3C(F)(F)F)CC2)nc1	-22%	18µM*	?	-27%	22
Cc1cc(C)n(C(C)CC(=O)Nc2cccc(C#N)c2)n1 (centres undefined)	.	-12%	1%	.	.
O=C(CSc1nc(-c2ccco2)cc(C(F)(F)F)n1)Nc1ccc(C(=O)N2CCOCC2)cc1	0%	?	?	-6%	-3
CCOc1cc(CNc2ccccc2)cc(Br)c1OCc1ccc(F)cc1	-16%	?	?	-11%	?
Cn1c(=O)c2c(nc(N3CCN(c4ccccc4)CC3)n2CCCc2ccccc2)n(C)c1=O	9%	6.5µM*	8.2µM*	12%	28
Cc1ccc(C2c3c(-c4cc(C)ccc4O)n[nH]c3C(=O)N2Cc2ccco2)cc1 (centres undefined)	.	?	23µM*	.	.
O=C1C(=Cc2ccc(Cl)cc2)Cc2ccccc21	20%	-11%	-4%	23%	17
Cc1ccccc1OCC(=O)N1CCN(C(=O)COc2ccccc2C)CC1	3%	-18%	-1%	0%	-4
SMILES	HT1080NT lethal	TDP1 cell noCPT	TDP1 cell CPT	HT1080 IDH1KD tx	IL1B secr inh
CCc1cccc(C)c1Nc1c(-c2cccc(O)c2)nc2sccn12	.	16µM*	15µM*	.	.
O=C(NC1(Cc2ccccc2)CCN(CCc2cccs2)C1=O)c1ccccc1 (centres undefined)	-9%	?	26µM*	3%	-13
CCOc1ccc(CN(C)C(=O)c2ccc(S(=O)(=O)N(C)c3ccccc3OC)cc2)cc1	-9%[9.24 µM]	10µM*	?	-17%	-24
COC(=O)c1c(-c2cccs2)csc1NC(=O)c1ccc(C(C)(C)C)cc1	.	15µM*	16µM*	.	.
Cc1cc(C(=O)N/N=C/c2cc(Cl)cc([N+](=O)[O-])c2O)c2ccccc2n1	?	?	?	?	38
CCC(C)NC(=O)CC(c1ccccc1)c1cc(C)ccc1O (centres undefined)	9%	7%	0%	13%	19
CCN(CC)C(=O)N1CCN(C)CC1	17%	?	1µM*!	17%	-13
CC(C)c1ccc(OCC(=O)NC2CC(C)(C)NC(C)(C)C2)c(Br)c1	-27%	?	?	?	-62*
O=C(Nc1ccccc1)C1=C[C@@H](c2coc3ccccc3c2=O)C[C@@H](OCc2ccc(CO)cc2)O1	-1%	15µM*	?	-6%	4
c1ccc2c(N=NN3CCCCC3)ccnc2c1	.	?	-129%	.	.
O=C(NCCN1CCOCC1)C1(C(F)(F)F)C/C(=C\Cc2ccccc2)CCCO1 (centres undefined)	16%	-9%	-13%	7%	2
Cc1ccc(NC(=O)COc2cccc3ccc(C)nc23)c(Br)c1	-4%	23µM*	?	-8%	0
CC(c1ccco1)N(C(=O)COc1ccc(Cl)cc1)c1ccccn1 (centres undefined)	8%	?	?	2%	-9
COc1cccc(C(=O)NNC(=O)Cc2cccs2)c1	18%	-6%	2%	17%	0
CCOc1ccc(N2CC(NC(=O)c3ccc(S(=O)(=O)N4CCCC4)cc3)CC2=O)cc1 (centres undefined)	.	-23%	6%	.	.
CCOc1ccccc1CN1CCC(Oc2cccc(C(=O)NCCOC)c2)CC1	-14%	-13%	-1%	-10%	17
Cc1cccc(-c2nc(CCNC(=O)Cc3ccccc3)cs2)c1	.	21µM*	?	.	.
COc1cccc(CN2CCN(c3ncccn3)CC2)c1OC	9%	1%	-21%	8%	16
COC(=O)Cc1[nH]c(=S)[nH]c1C(=O)OC	-1%	-10%	-12%	-1%	7
CC/C(C)=N/NC(=S)NCc1ccco1	8%	-15%	-1%	9%	-3
Cc1ccc2nc3c(cc(C(=O)NC4CCCC4)c(=N)n3C3CCCCC3)c(=O)n2c1	12%	?	?	4%	30
